# Assay outcomes as filed in PubChem.
# GDH-TPI inh – GDH-TPI coupling enzyme inhibitors, primary screen, artefact control for M. tuberculosis FBA inhibitor project, biochemical, absorbance, full deck | GDH-TPI coupled enzyme counterscreen, NADH absorbance | AID 588335, 2011 | inhibition, % at 4.8 µM | 360,000 compounds, 1.2% hits
# CCHFV vOTU inh – CCHFV vOTU protease inhibitors, primary screen, biochemical, Pep-AMC substrate, fluorescence; Crimean-Congo hemorrhagic fever virus L polyprotein viral ovarian tumor (vOTU) protease …; inhibition, % at 11.5 µM; 370,000 compounds, 0.55% hits; AID 651958, 2012
# RecA splice inh – Mtb RecA intein splicing inhibitors, primary screen, biochemical, fluorescence, HTS; cell-free RecA intein splicing; 290,000 compounds, 0.75% hits; AID 2221, 2009; inhibition, % (no concentration beside the values); in the data active = inhibition above about 30%
# Mtb FBA inh – Mtb FBA enzyme inhibitors, primary screen, biochemical, fluorescence, strain H37Rv; Fructose-bisphosphate aldolase (Mycobacterium tuberculosis (strain ATCC 25618 / H37Rv)), …; AID 588726, 2011; inhibition, % at 1 µM; 360,000 compounds, 2.3% hits; purified M. tuberculosis FBA, fluorescence read-out; in the data active = inhibition above about 27%
# Target sequence (P9WQA3 whole entry, looked up): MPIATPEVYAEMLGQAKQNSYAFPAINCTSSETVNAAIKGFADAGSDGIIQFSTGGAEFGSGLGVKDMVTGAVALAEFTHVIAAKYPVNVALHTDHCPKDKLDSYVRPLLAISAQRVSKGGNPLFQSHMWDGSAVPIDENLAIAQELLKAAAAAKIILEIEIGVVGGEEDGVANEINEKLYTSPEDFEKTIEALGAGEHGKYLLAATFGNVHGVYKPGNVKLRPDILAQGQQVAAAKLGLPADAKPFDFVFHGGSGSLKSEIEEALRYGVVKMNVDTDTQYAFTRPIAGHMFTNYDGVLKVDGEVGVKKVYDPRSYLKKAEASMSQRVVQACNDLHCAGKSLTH
# Hits are given with their value; . = inactive; / = no result given; + = active, no number. A selection: hits, their analogues and other compounds. The true share with any hit is near 4.2%. Rule as the data show it, unless noted: active = inhibition above about 30%; inactive = the rest.
SMILES,GDH-TPI inh,CCHFV vOTU inh,RecA splice inh,Mtb FBA inh
CN(C)C1CCN(C(=O)c2cccc(OC3CCN(S(=O)(=O)N(C)C)CC3)c2)C1 (centres undefined),.,.,.,.
CCOc1ccccc1Nc1nnc(SCC(=O)NC2CC2)s1,.,.,/,.
CCN(CC(=O)Nc1c(F)cccc1F)C(=O)Cc1csc(-c2ccccc2)n1,.,.,.,.
Cc1c(CC(=O)O)c(=O)oc2cc3occ(-c4ccccc4)c3cc12,.,.,.,.
C=C1[C@@H](O)[C@H](Cc2ccccc2)N(Cc2ccccc2Br)S1(=O)=O,.,.,/,.
COc1ccc(C(=O)c2sc(NC(C)C)nc2N)cc1OC,37,.,/,.
Cc1c(C#N)c(NC(=O)CCl)n(Cc2ccc(F)cc2)c1C,.,.,56,.
COc1ccc2cc3cc(C(=O)Nc4ccc5c(c4)OCCO5)oc3nc2c1,43.0,.,.,.
CC(/C=C/c1ccc2c(c1)OCO2)=N/NC(=O)c1cccnc1,42,.,.,.
COC(=O)c1sc(NC(=O)c2ccco2)nc1C,40.8,.,.,.
COC(=O)C1=C(C)N(C)C(=NCc2ccc(C(F)(F)F)cc2)NC1c1ccc(C(F)(F)F)cc1 (centres undefined),/,.,/,/
COc1cc(-c2nc3ccc(C)cn3c2NCc2ccccc2)ccc1SC1CCCCC1,.,.,.,39
CN(C)c1ccc(C#Cc2ccc3cc(CCCO)oc(=O)c3c2)cc1,.,.,/,.
COc1ccc(C2(C)NC(=O)N(CC(=O)Nc3ccc4c(c3)OCO4)C2=O)cc1OC (centres undefined),.,.,.,.
O=C(CCNC(=O)c1ccccc1Cl)Nc1ccc2c(c1)OCO2,.,.,.,.
O=C(NCc1ccc(F)cc1)c1cc(C2CCCN(C(=O)c3ccc4c(c3)CCO4)C2)on1 (centres undefined),.,.,/,.
CC1C2(C)OCC(C#N)(C(=N)O2)C1(C#N)C#N (centres undefined),/,/,.,/
CC(=O)Nc1c(OC(C)=O)ccc2c(C)cc(=O)oc12,.,.,.,+
OCCCN=c1cc(-c2ccccc2)oc2ccc(Cl)cc12,48.6,.,.,.
CCN(CC)c1ccc(/C=C2/C(=O)ON=C2C)cc1,.,.,/,.
CN(CCC(=O)c1ccccc1)CCC(=O)c1ccccc1,.,.,.,.
Cc1nc2scc(C)n2c(=O)c1S(=O)(=O)Nc1ccc(N2CCOCC2)c(Cl)c1,.,.,.,.
O=C(CN1CCN(C2CCCCC2)CC1)Nc1cccc2ccccc12,31.7,.,.,.
Cc1cccc(CN2C(=O)N/C(=C/c3ccc(C)s3)C2=O)c1,.,.,.,.
COc1cc2c(Cc3ccccc3)cncc2cc1O,.,.,/,.
SMILES,GDH-TPI inh,CCHFV vOTU inh,RecA splice inh,Mtb FBA inh
CCc1[nH]nc2c1C(c1cccnc1)C(C#N)=C(N)O2 (centres undefined),.,.,45,.
CCN(c1ccccc1)S(=O)(=O)c1cc(C(=O)Oc2ccc3c(C)cc(=O)oc3c2)ccc1C,.,.,.,+
CCCCNS(=O)(=O)CC1NCc2cc(OC)ccc21 (centres undefined),/,.,/,/
O=C1CS/C(=N/N=C/c2cccs2)N1Cc1ccc(F)cc1,36.5,.,.,.
CCCc1cc(NCCCCO)n2c(nc3ccccc32)c1C#N,.,.,.,178
CCNC(=S)N/N=C/c1ccc(OCc2ccc(C(=O)OC)cc2)cc1,33,.,.,.
N#CC(c1ccc(O)cc1)N1CCOCC1 (centres undefined),31.2,.,.,.
O=C1CC(NNc2ccccc2)C(=O)N1c1ccc(N2CCCCC2)cc1 (centres undefined),.,.,/,.
CC(=O)Cc1nsc(NC(=O)c2ccc(-c3ccccc3Cl)o2)n1,32.7,.,.,.
CCN(CC)c1ccc(/C=N/NC(=O)OC)c(O)c1,43,.,.,.
CN1CCN(c2ccc(C=O)cc2)CC1,37.3,.,.,.
N#CC1=C2SC=C(c3ccc(Br)cc3)N2CCCC1=O,.,.,.,.
CC(C)C[C@@H]1COc2cc(NCCO)ccc2S(=O)(=O)N1,/,.,/,/
COc1ccc(-c2[nH]nc3c2C(c2ccsc2)C(C#N)=C(N)O3)cc1 (centres undefined),.,.,71,.
c1ccc2oc(-c3ccc4c(c3)CNCc3cnnn3-4)cc2c1,/,.,/,+
Brc1ccc(CSc2nnc(SCc3ccccc3)s2)cc1,/,.,/,/
COc1cc(NC(=O)Cn2ncc(Cl)c(Cl)c2=O)c(C)cc1[N+](=O)[O-],.,.,53,.
Cc1nc(/C=[N+](\[O-])C(C)(C)/C=N/O)n(O)c1C,30.9,.,.,.
O=S(=O)(NCC1CCCO1)c1ccccc1F (centres undefined),.,.,.,.
COc1cc2c(cc1OC)-c1cc3ccc(OC)c(OC)c3c[n+]1CC2,59.4,.,/,.
CCN1CCN(CCCNC(=O)c2cc3c(=O)oc4ccc(C)cc4c3s2)CC1,.,.,.,.
CCCCC[C@H](C)N1C[C@H](COCc2ccccc2)Oc2cc(N3CC[C@H](O)C3)ccc2S1(=O)=O,/,.,/,/
O=c1c2ccccc2nc(/C=C/c2ccc(O)c(O)c2)n1-c1ccccc1,43,.,.,.
CCn1cc(/C=C(\NC(=O)c2ccccc2F)C(=O)N2CCOCC2)c2ccccc21,31,/,.,.
COc1cccc(/C=C2\Oc3cc(OCC(=O)N4CCCCC4)ccc3C2=O)c1OC,39,.,.,.
SMILES,GDH-TPI inh,CCHFV vOTU inh,RecA splice inh,Mtb FBA inh
COc1ccc(C2=Nn3c(nnc3-c3ccccc3OC)SC2)cc1OC,.,.,.,.
CSc1nccc(Oc2cncc(Cl)c2)n1,.,.,.,.
C/C(=N\Nc1cc(C)nc(-c2ccccc2O)n1)c1ccccc1,.,.,.,.
Cc1c(CC(=O)O)c(=O)oc2cc3c(cc12)CCC(C)(C)O3,.,.,.,+
COc1ccc(/C=C/C(=O)NC(=S)NNC(=O)[C@H]2C[C@@H]2c2ccccc2)cc1OC,43.5,.,.,.
O=C(CN1C(=O)NC2(CCCCCC2)C1=O)Nc1ccc(OC(F)(F)F)cc1,.,.,/,.
Cc1c(CC(=O)N2CCN(C(=O)C3COc4ccccc4O3)CC2)c(=O)oc2cc(O)ccc12 (centres undefined),.,.,.,+
O=C1/C(=C/c2ccc(C(=O)O)cc2)CCC/C1=C\c1ccc(C(=O)O)cc1,33,.,.,.
Cc1cccc(C)c1-n1nnnc1C1(C)CN(S(C)(=O)=O)CC(=O)N1Cc1ccc(F)cc1 (centres undefined),/,.,/,/
COc1ccc(-n2c(C)c(C(C)=O)c(C(C)=O)c2C)cc1,.,.,.,.
Cc1nc(C)c(C(=O)N2CCCC(C(=O)c3ccc(Cl)cc3C)C2)s1 (centres undefined),.,.,.,.
COc1ccc(NC(=O)c2ccc(OCC3CCCO3)cc2)cc1Cl (centres undefined),.,.,/,.
CC(C)(C)C(=O)OC12CCCN(C1)/C(=C/c1ccncc1)C2 (centres undefined),/,.,/,/
